Results filed as inconclusive are left out. A number with no mark means an inactive call. The call rests on the fitted dose curve; in most records, active means well fitted curve in the direction sought with a large enough effect; inconclusive means small, poorly fitted or top-dose-only effect, or effect the other way, or another doubt; inactive means no such curve, though single readings can be large or run the other way. Bridge positions count the residues as written; N and C are the ends. Square brackets hold non-standard residues; d marks the D form. Side chains are listed from the residue outwards. Peptide text beside a SMILES is read from it. * marks the point of attachment. Phg(4-OMe) = COc1ccc([C@H](N)C(=O)O)cc1; d(aIle) = CC[C@H](C)[C@@H](N)C(=O)O; d(aThr) = C[C@@H](O)[C@@H](N)C(=O)O; NMeF = CN[C@@H](Cc1ccccc1)C(=O)O; Isobutyryl = CC(C)C(=O)*
Test: 10-beta competent E. coli microbial cell viability qHTS against the NCATS CANVASS Library (AID 1347376); further: 0% is about no effect
Details: E. coli 10-beta viability, BacTiter-Glo ATP luminescence, overnight; series mostly up to 46.1 µM; activity change, negative = cytotoxic: at the top concentration
Description: Natural products and their derivatives continue to be wellsprings of nascent therapeutic potential. However, many laboratories have limited resources for biological evaluation, leaving their previously isolated or synthesized compounds largely or completely untested. To address this issue, the Canvass library of natural products was assembled (https://tripod.nih.gov/canvass), in collaboration with academic and industry researchers, for quantitative high-throughput screening (qHTS) across a diverse set of cell-based and biochemical assays. The pure (>85% purity by liquid chromatography/mass spectrometry [LC/MS]) Canvass library of 346 natural products were submitted by 45 academic laboratories and companies around the world. We collected pure natural products to circumvent deconvolution and structure elucidation due to time and resource limitations. The library was formatted into 1536-well plates and evaluated in 50 qHTS (in an 11-pnt concentration series) bioassays with broad scope of disease-relevant mechanisms. The resulting data set from 50 different assays was then systematically analyzed to identify overall trends and specific natural products with interesting biological activities. Reported herein are the results of each individual qHTS and their corresponding assay protocol. The BacTiter-Glo microbial cell viability assay is a homogeneous method for determining the number of viable bacterial cells in culture based on quantitation of the ATP present. ATP is an indicator of metabolically active cells. The homogeneous assay procedure involves adding a single reagent (BacTiter-GloTM Reagent) directly to bacterial cells in medium and measuring luminescence. National Center for Advancing Translational Sciences (NCATS), Rockville, MD National Institute of Health (NIH), Bethesda, Maryland
10-beta competent E.coli cytotoxicity protocol: 1. In a 1536 well, tissue culture treated white solid bottom plates (Greiner Bio-One North America), 5 uL of 10-beta competent E. coli suspension (0.9 OD culture diluted 0.2 OD) was dispensed into columns 1, 2, and 5-48 using the Multidrop Combi dispenser (Thermo Fisher Scientific). 2. Controls and compounds were pin transferred (~23 nL volume) to the assay plates via Wako Pin-tool (Wako Automation, Richmond VA) equipped with a 1536 pin head. The compounds were transferred to columns 5-48 resulting in a final concentration ranging from 0.17nM to 92uM. Daunomycin was used as a control in various concentrations (1mM working concentration; 1:2 dilution; 16 points; n=2; column 2, rows) for a final concentration range of 0.2 nM to 9.2 uM. 3. The assay plates were incubated overnight at 37C, 5% CO2, 95% humidity. 4. 2.5 uL of BacTiterGlo solution (Promega) was then added to the assay plates (column 1-48, rows 1-32). The assay plates were incubated at room temperature for 20 min. 5. Luminescence signal was acquired via the ViewLux plate reader using a clear emission filter, 2 second exposure and 2x binning settings.
For `C=C(C)CC[C@H](Cc1c(O)cc(O)c2c1O[C@H](c1ccc(O)cc1)CC2=O)C(=C)C`, the “activity change, negative = cytotoxic” value was -17.6%.
With `C[C@H]1CCC2(OC1)O[C@H]1C[C@H]3[C@@H]4CC(=O)[C@]5(O)C[C@H](O)CC[C@@]5(C)[C@H]4CC[C@@]3(C)[C@H]1[C@H]2C` (stereo not given in full) the “activity change, negative = cytotoxic” value was -13.1%.
For `C=CC(CCCCC)C1C(=O)NC(=O)C1C(=O)C1C2C(C)CC(C(=O)O)CC2CC1(O)C(=O)/C=C/C` (stereo not given), the “activity change, negative = cytotoxic” value was -2.14%.
For `O=C1CCC(=O)N(O)CCCCCNC(=O)CCC(=O)N(O)CCCCCNC(=O)CCC(=O)N(O)CCCCCN1`, the “activity change, negative = cytotoxic” value was -4.66%.
With `CC[C@H](O)CCCCC[C@@H]1NC(=O)[C@H]2CCCCN2C(=O)[C@H]([C@H](C)CC)NC(=O)[C@H](Cc2cn(OC)c3ccccc23)NC1=O` the “activity change, negative = cytotoxic” value was -9.02%.
With `O=C1CC(c2ccc(O)cc2)Oc2cc(O)ccc21` (stereo not given) the “activity change, negative = cytotoxic” value was -16.6%.
In the case of `CO[C@H]1/C=C/CCCCC(=O)O[C@@H](/C(C)=C/[C@H](C)C(=O)C[C@H](O)CC2CC(=O)NC(=O)C2)[C@@H](C)C1`, the “activity change, negative = cytotoxic” value is reported as 0.4%.
In the case of `COC12OC1(C13OC1(OC)C(=O)c1cc4cc(C)oc(=O)c4c(O)c1C3O)C(O)c1c(cc3cc(C)oc(=O)c3c1O)C2=O` (stereo not given), the “activity change, negative = cytotoxic” value is reported as -10.2%.
In the case of `O[C@H]1C=C2[C@H]3CN(Cc4cc5c(cc43)OCO5)[C@H]2C[C@@H]1O`, the “activity change, negative = cytotoxic” value is reported as -5.82%.
For `CN1CC[C@]23c4ccccc4N[C@H]1[C@]21CCN(C)[C@H]3Nc2ccccc21`, the “activity change, negative = cytotoxic” value was 2.08%.
With `C/C(=C\[C@H](C)C(=O)/C=C/CC1CC(=O)NC(=O)C1)[C@@H]1OC(=O)CCCC/C=C/[C@H](O)[C@@H](O)[C@@H]1C` the “activity change, negative = cytotoxic” value was -2.71%.
With `CC(C)C[C@@H]1c2c(O)c(C=O)c(O)c(C=O)c2O[C@]2(C)C=C[C@@H](C(C)C)C[C@H]12` the “activity change, negative = cytotoxic” value was -1.54%.
With `C=C1CCC2C(C)(C(=O)O)CCC(CC/C(C)=C/C(=O)NC(CCC(N)=O)C(=O)O)[C@@]2(C)C1` (stereo not given in full) the “activity change, negative = cytotoxic” value was 1.77%.
With `C[C@H](c1cnc(N)[nH]1)c1ccc(O)c2[nH]cc(-c3cnc(-c4c[nH]c5ccccc45)c(=O)[nH]3)c12` the “activity change, negative = cytotoxic” value was 15.7%.
For `COc1ccc(-c2oc3cc(OC)cc(OC)c3c(=O)c2O)cc1`, the “activity change, negative = cytotoxic” value was -8.52%.
With `C=C1CC[C@@H](Br)C(C)(C)[C@]12CC=C(C)C(=O)C2` the “activity change, negative = cytotoxic” value was -2.29%.
In the case of `C/C=C/C1C=CC2CC(C)CC(C)C2C1C(=O)CC(=O)NC(CO)C/C=C/CCCCC` (stereo not given), the “activity change, negative = cytotoxic” value is reported as -3.54%.
In the case of `CC[C@H](C)[C@H]1NC(=O)[C@@H](NC(=O)C(C)C)[C@@H](C)OC(=O)[C@H](COC(=O)CNC(C)=O)NC(=O)[C@@H]([C@@H](C)O)NC(=O)[C@H](Cc2ccccc2)N(C)C(=O)[C@H](c2ccc(OC)cc2)NC1=O` (Isobutyryl-T[d(aIle)][Phg(4-OMe)][NMeF][d(aThr)]S([Gly-Ac]); ester 1-C), the “activity change, negative = cytotoxic” value is reported as -6.49%.
With `C=C1CC[C@@H](O[C@H]2C[C@@](O)([C@H](C)NC(=O)c3[nH]c(C)c(Cl)c3Cl)[C@H](O)[C@@H](C)O2)[C@@H]2C=C[C@H](C)C(/C(O)=C3/C(=O)[C@H](C(C)C)N([C@@H]4O[C@H](C)[C@H](OC(N)=O)[C@H](OC(C)=O)[C@@H]4OC)C3=O)[C@@H]12` (stereo not given in full) the “activity change, negative = cytotoxic” value was 20%.
For `C/C=C(/C)c1cc(O)c(C)c2c1Oc1cc(O)cc(C)c1C(=O)O2`, the “activity change, negative = cytotoxic” value was -4.99%.
With `CC[C@H]1[C@H](C)[C@H](c2cc(OC)c(OC)cc2OC)[C@@H](C)[C@H](c2cc(OC)c(OC)cc2OC)[C@@]12C=C(OC)C(=O)C=C2OC` the “activity change, negative = cytotoxic” value was -6.7%.
For `O=C(OC[C@H]1O[C@@H](OC(=O)c2cc(O)c(O)c(O)c2)[C@H](OC(=O)c2cc(O)c(O)c(O)c2)[C@@H](OC(=O)c2cc(O)c(O)c(O)c2)[C@@H]1OC(=O)c1cc(O)c(O)c(O)c1)c1cc(O)c(O)c(O)c1`, the “activity change, negative = cytotoxic” value was -10.6%.
In the case of `COc1c(O)cc2c(c1O)C(=O)c1c(coc1C)C2=O`, the “activity change, negative = cytotoxic” value is reported as -14.4%.
In the case of `C/C(=C\[C@H](C)C(=O)/C=C/CC1CC(=O)NC(=O)C1)[C@@H]1OC(=O)/C=C/CC/C=C/C[C@@H](O)[C@@H]1C`, the “activity change, negative = cytotoxic” value is reported as 2.74%.
In the case of `[C-]#[N+][C@@]12C(=O)[C@@H]3[C@@H](O[C@@]4(C(=O)N(C)c5cccc1c54)C3(C)C)C(=O)[C@@]2(C)C=C`, the “activity change, negative = cytotoxic” value is reported as -8.55%.
With `C/C=C(/C)c1c(Cl)c(O)c(C)c2c1Oc1c(Cl)c(O)c(Cl)c(C)c1C(=O)O2` the “activity change, negative = cytotoxic” value was -16.2%.
In the case of `C=CC(CCCCC)C1C(=O)NC(=O)C1C(=O)C1C(/C=C/C)C=CC2CC(C(=O)O)CC(C)C21` (stereo not given), the “activity change, negative = cytotoxic” value is reported as -16.7%.
In the case of `O=c1cc(-c2ccc(O)c(O)c2)oc2cc(O[C@@H]3O[C@H](CO)[C@@H](O)[C@H](O)[C@H]3O)cc(O)c12`, the “activity change, negative = cytotoxic” value is reported as -6.5%.
With `COC(=O)[C@]1([C@H]2CCC(=O)O2)CC(=O)c2c(O)cc(C)cc2O1` the “activity change, negative = cytotoxic” value was -0.367%.
With `CCC(=O)N[C@@H](C[C@H](C)C(Cl)(Cl)Cl)C(=O)N1C(=O)C=C(OC)[C@@H]1CC(C)C` the “activity change, negative = cytotoxic” value was 7.67%.
With `C[C@H](CCC(O)C(C)(O)CO)[C@@]1(O)CC[C@@]2(C)C3=C(CC[C@@]21C)[C@@]1(C)CCC(OC(=O)CCC(=O)O)C(C)(C)[C@@H]1CC3` (stereo not given in full) the “activity change, negative = cytotoxic” value was 12.2%.
With `CN1CCc2cc3c(c4c2C1(C)C(=O)c1cc(O)ccc1-4)OCO3` (stereo not given) the “activity change, negative = cytotoxic” value was -7.1%.
For `C=C1C[C@]23C=CC(=O)[C@@](C)(CCCC(C)C(=O)N[C@@H](CO)C(=O)O)[C@@H]2C[C@@H]1CC3` (stereo not given in full), the “activity change, negative = cytotoxic” value was -2.17%.
In the case of `CC(C)=CCC/C(C)=C/Cc1cc([C@@H]2CC(=O)c3c(cc(O)c(CC=C(C)C)c3O)O2)ccc1O`, the “activity change, negative = cytotoxic” value is reported as -11.4%.
With `CCC(=O)CCCCC[C@@H]1NC(=O)[C@H]2CCCCN2C(=O)[C@H](C(C)C)NC(=O)[C@H](Cc2cn(OC)c3ccccc23)NC1=O` the “activity change, negative = cytotoxic” value was 10.2%.
Compound `COc1ccc([C@@H]2CC(=O)c3c(cc(O)c(C/C=C(\C)CCC=C(C)C)c3O)O2)cc1` has an activity change, negative = cytotoxic of -2.49% [at 9.19 µM].
For `COC(=O)c1cc2cc3c(c(O)c2c(=O)o1)OC1(CC3)CC2=C(O1)C(=O)c1c(O)c(OC)cc(OC)c1C2=O` (stereo not given), the “activity change, negative = cytotoxic” value was -18.4%.
`COc1cc(C2OCC3C(c4ccc(O)c(OC)c4)OCC23)ccc1O` (stereo not given) showed an activity change, negative = cytotoxic of -5.45% [at 9.19 µM].
For `C[C@@]1(CCC(=O)Nc2c(O)ccc(C(=O)O)c2O)C(=O)C=C[C@]23C[C@H]4C[C@H](O[C@@]4(C)C2)C31` (stereo not given in full), the “activity change, negative = cytotoxic” value was -9.6%.
With `CCC(=O)N[C@@H](C[C@H](C)C(Cl)(Cl)Cl)C(=O)N1C(=O)C=C(OC)[C@@H]1C[C@H](C)CCl` the “activity change, negative = cytotoxic” value was -1.11%.
